From PubChem BioAssay (NCATS) come the findings set out here.

Where “and” joins values, the source holds several entries; their conditions need not be identical. Identical values can stand only once. Unmarked numbers belong to inactive results. Results filed as inconclusive are left out. Calls of active or inactive are those of the source. Calls follow the shape of the dose curve; as a rule, active = well fitted curve in the direction sought with a large enough effect; inconclusive = small, poorly fitted or top-dose-only effect, or another doubt; inactive = no such curve, though single readings can be large or run the other way.

For one assay, the target named is Hexokinase-4 (Homo sapiens) + Glucokinase regulatory protein (Homo sapiens) (UniProt P35557+Q14397). The experiment in a line: qHTS assay for inhibitors of recombinant human GCK-GKRP interaction: HTRF assay (AID 743207).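 Also: 0% = DMSO with GCK present and -100% = DMSO wells lacking GCK.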 As to conditions: recombinant GCK-GKRP HTRF binding, 60 min, with sorbitol-6-phosphate; series mostly up to 57.5 µM; activity change, negative = inhibition: at the top concentration. In outline: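 Titration screening format: recombinant GST-GCK and FLAG-GKRP at 5 nM, S6P at 2 uM, labelled anti-tag antibodies, 60 min at RT, dual-wavelength HTRF readout.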
Hexokinase-4 (Homo sapiens) + Glucokinase regulatory protein (Homo sapiens), sequence (P35557 whole entry, looked up): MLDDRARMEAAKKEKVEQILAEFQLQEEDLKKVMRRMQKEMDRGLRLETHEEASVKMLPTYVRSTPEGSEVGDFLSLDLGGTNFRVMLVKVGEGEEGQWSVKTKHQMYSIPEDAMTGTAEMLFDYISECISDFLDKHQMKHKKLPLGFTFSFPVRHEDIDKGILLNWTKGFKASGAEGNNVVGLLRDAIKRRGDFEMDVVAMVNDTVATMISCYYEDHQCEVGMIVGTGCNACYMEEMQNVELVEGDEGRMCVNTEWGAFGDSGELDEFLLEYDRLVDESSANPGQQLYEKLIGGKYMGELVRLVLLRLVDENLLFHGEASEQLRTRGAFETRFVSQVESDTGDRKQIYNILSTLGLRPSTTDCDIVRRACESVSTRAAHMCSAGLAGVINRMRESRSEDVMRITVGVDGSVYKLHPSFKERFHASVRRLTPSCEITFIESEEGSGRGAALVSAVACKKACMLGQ
Hexokinase-4 (Homo sapiens) + Glucokinase regulatory protein (Homo sapiens), sequence (Q14397 whole entry, looked up): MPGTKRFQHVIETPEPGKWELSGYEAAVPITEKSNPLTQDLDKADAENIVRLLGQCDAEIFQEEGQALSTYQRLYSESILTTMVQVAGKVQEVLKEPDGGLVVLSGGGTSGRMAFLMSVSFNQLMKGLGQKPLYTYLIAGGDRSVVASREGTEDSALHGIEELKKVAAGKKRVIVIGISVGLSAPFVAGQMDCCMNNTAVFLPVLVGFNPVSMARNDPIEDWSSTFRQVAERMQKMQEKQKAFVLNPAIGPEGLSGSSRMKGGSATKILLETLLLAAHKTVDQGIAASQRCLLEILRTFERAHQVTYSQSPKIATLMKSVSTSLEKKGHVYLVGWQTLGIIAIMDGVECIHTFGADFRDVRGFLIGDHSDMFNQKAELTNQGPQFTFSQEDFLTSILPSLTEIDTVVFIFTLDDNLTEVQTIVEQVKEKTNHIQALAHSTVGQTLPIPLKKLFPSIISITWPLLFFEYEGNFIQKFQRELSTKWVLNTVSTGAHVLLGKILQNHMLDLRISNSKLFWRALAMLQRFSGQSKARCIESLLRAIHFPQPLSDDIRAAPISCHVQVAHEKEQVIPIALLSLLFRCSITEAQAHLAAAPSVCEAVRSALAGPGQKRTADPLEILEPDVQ
Consider `CNC(=O)[C@H]1O[C@@H](n2cnc3c(NCc4ccc(N)cc4)ncnc32)[C@H](O)[C@@H]1O`, for which the “activity change, negative = inhibition” value is -4.48%.
As for `CSc1nc(N)c2ncn([C@@H]3O[C@H](COP(=O)(O)OP(=O)(O)OP(=O)(O)O)[C@@H](O)[C@H]3O)c2n1`, the “activity change, negative = inhibition” value was -10%.
For the compound `CN1C2CCC1CC(OC(=O)C(O)c1ccccc1)C2` (centres undefined), the “activity change, negative = inhibition” value was 19%.
On to `CN1CCC[C@H]1c1cccnc1`, for which the “activity change, negative = inhibition” value was 2.91%.
`CCN(CC)c1ncnc2c1ncn2[C@@H]1O[C@H](COP(=O)(O)OP(=O)(O)C(Br)(Br)P(=O)(O)O)[C@@H](O)[C@H]1O`: the “activity change, negative = inhibition” value is -1.75%.
For `COc1ccccc1N1CCN(CCCCNS(=O)(=O)c2cccc3c(N(C)C)cccc23)CC1`, the “activity change, negative = inhibition” value was 19.5%.
As to `CN1CCc2cccc3c2C1Cc1ccc(O)c(O)c1-3` (centres undefined), the “activity change, negative = inhibition” value was 0.579%.
Take `CCCCCCCCCCCCCCCC(=O)NCC(COP(=O)([O-])OCC[N+](C)(C)C)OCC` (centres undefined): the “activity change, negative = inhibition” value is 4.17%.
In the case of `NC(CCCP(=O)(O)O)C(=O)O` (centres undefined), the “activity change, negative = inhibition” value is 6.73%.
As for `CC[C@@H](C)[C@H]1O[C@]2(CC[C@H]1C)C[C@@H]1C[C@@H](CC=C(C)[C@@H](O[C@H]3C[C@H](OC)[C@@H](O[C@H]4C[C@H](OC)[C@@H](O)[C@H](C)O4)[C@H](C)O3)[C@@H](C)C=CC=C3CO[C@@H]4[C@H](O)C(C)=C[C@@H](C(=O)O1)[C@]34O)O2`, the “activity change, negative = inhibition” value was 14.8%.

System in the next assay: not listed separately
Briefly: qHTS Assay for Identifying Gametocytocidal Compounds (AID 743244). Also: potency is read from the fitted curve at half-maximal effect.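 As to max response: % is scaled to controls: 0 for no effect and ±100 for the full control effect; actives lower the fluorescent signal which means gametocytes are killed.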 As to conditions: P. falciparum 3D7 stage III-V gametocytes, alamarBlue, 72 h; max response: active compounds read low. In outline: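 Fluorescence at Ex 525/Em 598 nm, recorded 24 h after alamarBlue addition, reports residual metabolic activity of 3D7 gametocytes (stages III–V) following 72 h compound exposure at 37 °C, 5% CO2.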
With `Cc1[nH]cnc1CN1CCc2c(c3ccccc3n2C)C1=O`, the max response is -6.58%.
Turning to `Cc1c(C(=O)O)c(O)cc2c1C(=O)c1c(O)c([C@@H]3O[C@H](CO)[C@@H](O)[C@H](O)[C@H]3O)c(O)c(O)c1C2=O`, the max response is -1.02%.
On to `CCOC(=O)c1ccccc1O`, for which the max response is -3.35% and 9.79%.
Take `CCCCCCCCCCCCCCCC(=O)OC(C)C`: the max response is 3.03%.
Consider `CN(C)[C@@H]1C(=O)C(C(=O)NCN2CCCC2)=C(O)[C@@]2(O)C(=O)C3=C(O)c4c(O)cccc4[C@@](C)(O)C3C[C@@H]12` (some centres undefined), for which the max response was 6.22% and 1.93%.
On the same count and under the same terms, under `Nc1cc(-c2ccncc2)c[nH]c1=O` stands 14.6%; under `CNC(=O)[C@H]1O[C@@H](n2cnc3c(NCc4ccc(N)cc4)ncnc32)[C@H](O)[C@@H]1O`, 6.14%.
As for `CC(=O)c1ccc(OCC(=O)N2CCCCC2)cc1`, the max response is 6.76%.
Turning to `Nc1c(CC(=O)O)cccc1C(=O)c1ccc(Br)cc1`, the max response was 4.37%.
Same read-out and setting: under `CSc1nc(N)c2ncn([C@@H]3O[C@H](COP(=O)(O)OP(=O)(O)OP(=O)(O)O)[C@@H](O)[C@H]3O)c2n1` stands 11.9%.
With `CC(C)OC(=O)c1cc(C(=O)OC(C)C)cc([N+](=O)[O-])c1`, the max response was 4.99%.
For the compound `Cc1ccc(C(=O)c2ccc(CC(=O)O)n2C)cc1`, the max response is 39.2%.
Same read-out and setting: as for `COC(=O)C1=C(C)NC(C)=C(C(=O)OCC(C)C)C1c1ccccc1[N+](=O)[O-]` (centres undefined), the figure is 0.875%.
As to `CN1C2CCC1CC(OC(=O)C(O)c1ccccc1)C2` (centres undefined), the max response is 30%.
`Nc1ccc(O)c([N+](=O)[O-])c1`: the max response is -7.22%.
Take `[O-][n+]1ccccc1SSc1cccc[n+]1[O-]`: the Potency is 0.148 µM (active).
As to `COc1ccc(-c2cc(=S)ss2)cc1`, the max response was 9.16%.
In the case of `CCOc1ccc2nc(S(N)(=O)=O)sc2c1`, the max response is 10.4%.
As to `CCCC(=O)OC[C@@H](OC(=O)CCC)[C@@H](OC(=O)CCC)[C@H](Cn1c2nc(=O)[nH]c(=O)c-2nc2cc(C)c(C)cc21)OC(=O)CCC`, the max response is 3.76%.
Same read-out and setting: as for `COc1ccccc1N1CCN(CCCCNS(=O)(=O)c2cccc3c(N(C)C)cccc23)CC1`, the figure is 10.4%.
For the compound `O=C(OCc1ccccc1)c1ccccc1`, the max response is -5.44%.
Regarding `Nc1ccc([N+](=O)[O-])cc1O`, the max response is -2.68%.
Consider `Cc1c(Nc2ncccc2C(=O)O)cccc1C(F)(F)F`, for which the max response is 18.5%.
Regarding `Nc1nc(Cl)nc2c1ncn2[C@@H]1O[C@H](COP(=O)(O)OP(=O)(O)OP(=O)(O)O)[C@@H](O)[C@H]1O`, the max response was 20.1%.
For `C[N+]1(C)[C@@H]2CC(OC(=O)[C@H](CO)c3ccccc3)C[C@H]1[C@@H]1O[C@@H]12` (some centres undefined), the max response is -10.6%.
Regarding `O=C(/C=C/c1ccccc1)NCCO`, the max response was 7.68%.
On to `COC(=O)C1=C(C)NC(C)=C(C(=O)OCC(C)=O)C1c1ccccc1[N+](=O)[O-]` (centres undefined), for which the max response is 14.8%.
With `Cc1cc(O)c2ccccc2c1O`, the Potency was 15.8 µM (active).
For the compound `CCCCCCCCCCCCCCCC(=O)NCC(COP(=O)([O-])OCC[N+](C)(C)C)OCC` (centres undefined), the max response was 1.33%.
